# In PubChem BioAssay:
# Active and inactive are the calls of the source.
# Legend:
# Albumin (Bos taurus) = Albumin (Bos taurus) (UniProt P02769); experiment: bovine serum albumin binders on microarray, profiling panel, artefact control for SMM control protein annotation, biochemical, small-molecule microarray, Alexa647 label, 635/667 nm fluorescence (AID 1118); conditions: BSA-A647 binding, fluorescence 635 nm, higher = more signal;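 further: score merges 667 nm emission intensity and signal-to-noise per printed compound spot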
# Albumin (Bos taurus), sequence (P02769 whole entry, looked up): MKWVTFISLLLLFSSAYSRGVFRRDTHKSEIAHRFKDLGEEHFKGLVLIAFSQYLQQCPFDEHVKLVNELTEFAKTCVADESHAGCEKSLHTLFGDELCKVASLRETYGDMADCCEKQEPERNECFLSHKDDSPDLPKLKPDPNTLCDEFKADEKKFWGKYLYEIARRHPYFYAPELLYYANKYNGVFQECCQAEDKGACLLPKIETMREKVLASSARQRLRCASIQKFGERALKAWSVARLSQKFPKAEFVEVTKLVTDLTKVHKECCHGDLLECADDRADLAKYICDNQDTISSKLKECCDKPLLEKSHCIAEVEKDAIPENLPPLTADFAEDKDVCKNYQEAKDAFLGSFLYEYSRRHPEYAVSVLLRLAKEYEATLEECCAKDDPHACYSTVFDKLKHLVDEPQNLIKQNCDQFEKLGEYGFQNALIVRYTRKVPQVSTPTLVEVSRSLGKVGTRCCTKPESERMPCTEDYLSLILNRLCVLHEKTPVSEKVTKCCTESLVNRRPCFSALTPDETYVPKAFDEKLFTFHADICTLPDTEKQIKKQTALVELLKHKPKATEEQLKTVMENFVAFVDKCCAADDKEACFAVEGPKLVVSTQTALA
# [1] = small-molecule microarray binders of probe aXIP, primary screen, biochemical, NeuroSMM set, 635/667 nm fluorescence (AID 1119); conditions: higher = more signal, called active from +8 up or from −8 down;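 further: probe is the protein aXip251-270 applied at 1 µg/mL to compound-printed slides; binding of probe to printed compounds measured as 667 nm fluorescence plus signal to noise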
# [2] = small-molecule binders of probe aNOTCH3, primary screen, biochemical, small-molecule microarray, 635/667 nm fluorescence (AID 1120); conditions: higher = more signal;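 further: probe is a biotin-tagged antibody raised against NOTCH3 rather than NOTCH3 protein; score merges spot fluorescence near 667 nm with spot signal to noise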
# [3] = small-molecule binders of probe aNOTCH2, primary screen, biochemical, small-molecule microarray, 635/667 nm fluorescence (AID 1121); conditions: higher = more signal;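 further: score merges feature fluorescence read at 667 nm with its signal to noise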
# [4] = molecular target: Carbonic anhydrase 2 (Homo sapiens) (UniProt P00918); experiment: CAII small-molecule binders, profiling panel, biochemical, small-molecule microarray, Alexa647-labelled CAII (AID 1122); conditions: CAII-A647 binding fluorescence, higher = more signal
# [5] = COS7 lysate on small-molecule microarray, probe aHis, 635 nm (AID 1123); conditions: COS7 cell lysate, fluorescence, higher = more signal;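 further: z-score combines 667nm fluorescence intensity with signal-to-noise per printed compound spot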
# [6] = compound binding in COS7 lysate, probe aLAP1, primary screen, cell lysate, small-molecule microarray (AID 1124); conditions: probe aLAP1, fluorescence, higher = more signal;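 further: lysate comes from COS7 cells expressing LAP1 and is applied at 0.3 µg/mL; score merges spot fluorescence near 667 nm with signal-to-noise over triplicate slides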
# Sam68 (KHDRBS1) = experiment: Sam68 small-molecule binders, primary screen, biochemical, small-molecule microarray, 635 nm fluorescence (AID 1125); conditions: small-molecule microarray binding, higher = more signal;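 further: score merges 667 nm channel intensity with signal to noise over triplicate slides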
# [7] = system: Chordin-like protein 2 (CHRDL2); experiment: CHRDL2 small-molecule binders, primary screen, biochemical, small-molecule microarray, 635 nm fluorescence (AID 1126); conditions: small-molecule microarray binding, fluorescence 635 nm; higher = more signal;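 further: printed compound slides probed with Chrdl2 protein at 4 µg/mL for 1 h at 4 C; score merges 667 nm emission intensity with signal to noise over three replicate slides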
# [8] = molecular target: Concanavalin-A (Canavalia ensiformis) (UniProt P02866); experiment: ConA small-molecule binders, primary screen, artefact control for SMM control protein annotation, biochemical, small-molecule microarray, Alexa647 label, 635 nm (AID 1127); conditions: ConA-A647 binding fluorescence, higher = more signal;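 further: z combines 667 nm emission intensity with signal-to-noise across three replicate slides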
# Concanavalin-A (Canavalia ensiformis), sequence (P02866 whole entry, looked up): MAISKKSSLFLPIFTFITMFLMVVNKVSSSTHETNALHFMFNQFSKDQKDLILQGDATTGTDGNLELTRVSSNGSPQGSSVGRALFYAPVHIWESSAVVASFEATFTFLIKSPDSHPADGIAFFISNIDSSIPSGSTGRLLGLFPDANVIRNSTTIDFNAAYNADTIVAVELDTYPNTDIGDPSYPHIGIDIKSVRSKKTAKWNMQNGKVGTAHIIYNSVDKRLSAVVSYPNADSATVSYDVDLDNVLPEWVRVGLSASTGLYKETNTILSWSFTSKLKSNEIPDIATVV
# [9] = anti-His antibody binders, primary screen, artefact control for SMM control protein annotation, biochemical, small-molecule microarray, 635 nm fluorescence (AID 1128); conditions: anti-His Alexa647 antibody binding, higher = more signal;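 further: score merges feature fluorescence with signal-to-noise for each printed compound spot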
# [10] = system: Human papillomavirus type 1a E7 protein (residues 1-88); experiment: HPV1a E7 small-molecule binders, primary screen, biochemical, small-molecule microarray, residues 1-88, 635 nm (AID 1129); conditions: small-molecule microarray binding, fluorescence 635 nm; higher = more signal
# [11] = molecular target: Focal adhesion kinase 1 (Homo sapiens) (UniProt Q05397); experiment: small-molecule microarray binders of FAK, primary screen, biochemical, 635/667 nm fluorescence, BSA, DTT (AID 1130); conditions: PTK2 binding, 635 nm fluorescence, higher = more signal;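 further: composite of spot emission at 667 nm and signal to noise over triplicate slides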
# Focal adhesion kinase 1 (Homo sapiens), sequence (Q05397 whole entry, looked up): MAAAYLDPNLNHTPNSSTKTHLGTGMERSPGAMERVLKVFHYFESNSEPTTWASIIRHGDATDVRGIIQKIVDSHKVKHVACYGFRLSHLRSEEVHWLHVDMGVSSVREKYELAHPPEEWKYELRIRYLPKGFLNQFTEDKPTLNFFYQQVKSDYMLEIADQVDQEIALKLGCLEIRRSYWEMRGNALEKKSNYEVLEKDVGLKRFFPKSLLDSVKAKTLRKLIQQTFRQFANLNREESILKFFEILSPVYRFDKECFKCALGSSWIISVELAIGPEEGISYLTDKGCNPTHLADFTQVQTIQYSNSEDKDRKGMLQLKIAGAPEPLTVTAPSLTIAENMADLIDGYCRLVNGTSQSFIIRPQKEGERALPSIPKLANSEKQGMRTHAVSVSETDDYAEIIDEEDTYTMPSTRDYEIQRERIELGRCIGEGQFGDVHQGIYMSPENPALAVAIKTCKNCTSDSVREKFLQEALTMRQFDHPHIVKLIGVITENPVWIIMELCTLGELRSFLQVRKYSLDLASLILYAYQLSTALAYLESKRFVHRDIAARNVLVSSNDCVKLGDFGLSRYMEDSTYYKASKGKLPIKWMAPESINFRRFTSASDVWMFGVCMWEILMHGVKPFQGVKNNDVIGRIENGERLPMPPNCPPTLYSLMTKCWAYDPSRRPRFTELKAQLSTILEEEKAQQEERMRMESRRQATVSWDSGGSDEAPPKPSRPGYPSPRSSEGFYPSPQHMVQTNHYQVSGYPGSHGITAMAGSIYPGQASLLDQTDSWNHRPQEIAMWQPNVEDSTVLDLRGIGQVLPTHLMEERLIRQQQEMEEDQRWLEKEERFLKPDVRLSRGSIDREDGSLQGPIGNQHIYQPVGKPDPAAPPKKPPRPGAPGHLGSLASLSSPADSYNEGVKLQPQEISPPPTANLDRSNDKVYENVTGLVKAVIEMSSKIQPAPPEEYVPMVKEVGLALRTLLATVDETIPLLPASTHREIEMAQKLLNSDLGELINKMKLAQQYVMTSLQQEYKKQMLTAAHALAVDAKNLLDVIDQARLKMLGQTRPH
# [12] = system: Fibrinogen (Alexa647-labelled); experiment: fibrinogen binders on compound microarrays, profiling panel, artefact control for SMM control-protein annotation, biochemical, small-molecule microarray, 635/667 nm fluorescence (AID 1131); conditions: fibrinogen-A647 binding fluorescence, higher = more signal;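 further: z-score merges 667 nm fluorescence with per-spot signal-to-noise over triplicate slides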
# [13] = molecular target: Follistatin (Homo sapiens) (UniProt P19883); experiment: follistatin binders on small-molecule microarrays, primary screen, biochemical, small-molecule microarray, 635/667 nm fluorescence (AID 1132); conditions: FST binding, 635 nm fluorescence, higher = more signal
# Follistatin (Homo sapiens), sequence (P19883 whole entry, looked up): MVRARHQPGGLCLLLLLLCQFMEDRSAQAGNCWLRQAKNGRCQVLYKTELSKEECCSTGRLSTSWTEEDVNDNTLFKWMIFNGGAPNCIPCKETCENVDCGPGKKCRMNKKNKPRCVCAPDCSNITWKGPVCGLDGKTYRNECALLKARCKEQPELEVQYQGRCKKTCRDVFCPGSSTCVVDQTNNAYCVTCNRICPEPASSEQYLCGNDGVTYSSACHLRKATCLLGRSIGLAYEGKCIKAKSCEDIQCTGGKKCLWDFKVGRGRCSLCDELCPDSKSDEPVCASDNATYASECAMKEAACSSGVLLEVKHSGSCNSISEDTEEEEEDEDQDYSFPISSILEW
# [14] = molecular target: Fibroblast growth factor 2 (Homo sapiens) (UniProt P09038); experiment: FGF2 binders on small-molecule microarrays, primary screen, biochemical, small-molecule microarray, 635/667 nm fluorescence (AID 1133); conditions: small-molecule microarray binding, FGF2, fluorescence 635/667; higher = more signal
# Fibroblast growth factor 2 (Homo sapiens), sequence (P09038 whole entry, looked up): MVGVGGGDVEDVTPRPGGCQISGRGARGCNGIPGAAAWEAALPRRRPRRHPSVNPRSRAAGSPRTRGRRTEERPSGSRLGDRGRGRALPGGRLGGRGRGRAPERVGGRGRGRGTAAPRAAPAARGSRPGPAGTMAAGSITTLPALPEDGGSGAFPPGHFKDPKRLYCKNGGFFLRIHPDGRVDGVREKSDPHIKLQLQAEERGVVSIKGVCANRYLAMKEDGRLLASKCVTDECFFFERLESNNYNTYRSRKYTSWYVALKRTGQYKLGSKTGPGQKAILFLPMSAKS
# [15] = mitochondrial membrane potential change in A549 cells, profiling panel, cell-based, JC-1 fluorescence, basal, 24 h, 100 nL (AID 1138); conditions: higher = more signal;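 further: A549 lung adenocarcinoma cells under basal conditions with no added stimulus; test concentration not given here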
# Lefty1 = Lefty1 binders on small-molecule microarrays, primary screen, biochemical, small-molecule microarray, 635/667 nm fluorescence (AID 1139); conditions: small-molecule microarray binding, fluorescence 635/667; higher = more signal
# [16] = system: wheat germ agglutinin (Triticum aestivum), Alexa647-labelled; experiment: wheat germ agglutinin binders on compound microarrays, profiling panel, artefact control for SMM control-protein annotation, biochemical, small-molecule microarray, 635/667 nm fluorescence (AID 1140); conditions: WGA-A647 binding, 635 nm fluorescence, higher = more signal;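 further: score merges 667 nm feature emission with signal to noise over triplicate slides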
# [17] = molecular target: Luciferin 4-monooxygenase (Photinus pyralis) (UniProt P08659); experiment: firefly luciferase enzyme inhibitors, primary screen, biochemical, luminescence, purified enzyme, 2006 set (AID 1141); conditions: SteadyGlo luminescence, 30 min, higher = more signal, called active from +8 up or from −8 down;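 further: cell-free assay with purified firefly luciferase at 100 ng per well in PBS; test concentration not given here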
# Luciferin 4-monooxygenase (Photinus pyralis), sequence (P08659 whole entry, looked up): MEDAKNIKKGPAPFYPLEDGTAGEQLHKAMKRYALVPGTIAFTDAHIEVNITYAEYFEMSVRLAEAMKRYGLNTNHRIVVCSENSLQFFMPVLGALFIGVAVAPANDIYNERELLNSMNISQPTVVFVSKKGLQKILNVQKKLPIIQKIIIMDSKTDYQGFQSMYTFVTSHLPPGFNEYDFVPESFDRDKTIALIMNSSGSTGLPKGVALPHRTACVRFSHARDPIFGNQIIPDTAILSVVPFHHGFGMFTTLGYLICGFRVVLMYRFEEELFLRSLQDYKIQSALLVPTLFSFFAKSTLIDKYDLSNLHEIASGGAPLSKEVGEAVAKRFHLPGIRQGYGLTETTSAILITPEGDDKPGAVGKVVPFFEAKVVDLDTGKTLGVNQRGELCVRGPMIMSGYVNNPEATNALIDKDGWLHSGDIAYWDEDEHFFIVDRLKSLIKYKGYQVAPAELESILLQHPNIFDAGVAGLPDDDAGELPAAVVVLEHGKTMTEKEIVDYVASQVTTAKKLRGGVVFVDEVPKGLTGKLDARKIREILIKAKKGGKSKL
Structure (SMILES),composite z-score (Albumin (Bos taurus)),composite Z-score [1],composite z-score [2],composite z-score [3],composite z-score [4],composite z-score [5],composite z-score [6],composite z-score (Sam68 (KHDRBS1)),composite z-score [7],composite z-score [8],composite z-score [9],composite z-score [10],composite z-score [11],composite z-score [12],composite z-score [13],composite z-score [14],z-score [15],composite z-score (Lefty1),composite z-score [16],z-score [17]
C=CCN1C(=O)[C@@]2(O[C@@H](CCn3cc([C@H](O)c4ccccc4)nn3)[C@H]([Si](C)(C)c3ccc(OC)cc3)[C@H]2C)c2cc(NC(=O)c3ccc(OC)cc3)ccc21,-0.105,-0.0277 (inactive),-0.0932,-0.173,0.148,0.637,0.0719,1.03,0.271,0.713,0.623,0.931,0.386,0.0475,0.987,0.518,0.763,0.628,-0.191,0.427 (inactive)
CC(C)(C)N1CC=CC23O[C@@H]4C=CCCOC(=O)C4[C@H]2C(=O)N(CCCO)[C@@H]3C1=O (stereo not given in full),-2.01,0.494 (inactive),-0.222,-0.177,0.405,-0.552,-0.0817,-1.76,-0.487,-3.17,-1.89,-1.75,-0.491,-1.66,-0.103,-0.464,-0.754,-0.292,-1.96,-0.0881 (inactive)
C[N+](C)(C)CCCCCCNC(=O)[C@H]1C[C@H]2C(=O)N3CCC[C@H]3C(=O)N2[C@H]1c1cccc(OCCO)c1,-0.564,0.491 (inactive),0.398,-0.0135,0.662,1.73,0.787,0.976,1.03,1.15,1.38,0.874,0.141,0.242,1.3,1.35,-1.05,1.64,-0.0285,0.126 (inactive)
C=CCC(OC(C)=O)[C@@H]1[C@@H](N(Cc2cccc3ccccc23)C(=O)c2ccc(C)cc2)c2cc(OCCCO)ccc2N1C(=O)c1ccc2ccccc2c1 (stereo not given in full),-0.0007,0.0941 (inactive),0.0311,-0.0924,0.0697,0.583,-0.27,-0.044,0.224,-0.525,-0.204,0.133,0.0096,0.189,0.672,0.123,1.15,0.102,-0.193,-0.195 (inactive)
COCCOC(=O)N1C(=O)[C@@]2(c3cc(C#CCNC(N)=O)ccc31)[C@H](C(N)=O)[C@H]1C(=O)O[C@H](c3ccccc3)[C@H](c3ccccc3)N1[C@@H]2c1ccc(OCCO)cc1,-0.217,0.462 (inactive),0.276,-0.0979,0.52,0.475,0.53,0.815,1.03,1.09,-0.224,1.03,0.199,0.609,1.48,1.26,-2.25,1.46,0.121,-1.8 (inactive)
